The values below come from ChEMBL document CHEMBL3433997, “St. Jude Leishmania screening dataset” (2016).

What all share (format): functional
For assay [1], the target named is Solute carrier family 2, facilitated glucose transporter member 1 (Homo sapiens) (UniProt P11166). The assay is described as follows: ST_JUDE_LEISH: Cytotoxicity at 2uM final concentration against transgenic Leishmania Mexicana promastigotes LmGLUT1 that are glucose transport deficient and complemented with the human glucose transporter GLUT1. Activity is measured by DNA content using SYBR green in vitro.
Chain of Solute carrier family 2, facilitated glucose transporter member 1 (Homo sapiens) (P11166 whole entry): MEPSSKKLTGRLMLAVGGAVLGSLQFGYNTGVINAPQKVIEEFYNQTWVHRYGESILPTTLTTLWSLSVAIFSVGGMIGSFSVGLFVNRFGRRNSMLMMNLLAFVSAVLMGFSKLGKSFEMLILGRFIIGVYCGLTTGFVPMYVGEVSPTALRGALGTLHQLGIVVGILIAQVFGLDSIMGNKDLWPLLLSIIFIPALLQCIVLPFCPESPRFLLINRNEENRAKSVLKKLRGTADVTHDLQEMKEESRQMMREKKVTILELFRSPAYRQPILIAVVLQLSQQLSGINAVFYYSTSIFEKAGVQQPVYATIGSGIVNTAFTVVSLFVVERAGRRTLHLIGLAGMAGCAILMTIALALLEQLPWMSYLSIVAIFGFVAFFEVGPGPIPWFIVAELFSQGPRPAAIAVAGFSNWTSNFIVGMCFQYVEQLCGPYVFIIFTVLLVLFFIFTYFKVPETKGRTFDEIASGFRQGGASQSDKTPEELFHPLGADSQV

The target in assay [2] is Hexose transporter 1 (Plasmodium falciparum) (UniProt O97467). In words: ST_JUDE_LEISH: Cytotoxicity at 2uM final concentration against transgenic Leishmania Mexicana promastigotes LmPfHT that are glucose transport deficient and complemented with the Plasmodium falciparum hexose transporter. Activity is measured by DNA content using SYBR green in vitro.
Assay [3] addresses Glucose transporter (Leishmania mexicana) (UniProt O61059). In words: ST_JUDE_LEISH: Cytotoxicity at 2uM final concentration against transgenic Leishmania Mexicana promastigotes LmGT2 that are glucose transport deficient and complemented with the L. Mexicana glucose transporter 2. Activity is measured by DNA content using SYBR green in vitro.

What is called inhibition is the drop in the measured response relative to a control, in per cent. As to `CCOC(=O)C1CCN(CCOc2cc(NC(=O)/C=C/c3ccccc3Cl)ccc2Br)CC1`, the inhibition worked out at 8.71% in assay [1], 6.51% in assay [2] and 7.58% in assay [3].
Consider `CN(C)Cc1ccc(-c2cc3c(-c4ccc(CN(C)C)cc4)ccnc3[nH]2)cc1`, for which the figures for the inhibition in assay [1], in assay [2] and in assay [3] were 5.17%, 12.8% and 2.4%, respectively.
On to `COc1cc(CCNC(=O)Cc2ccc3ccccc3c2)ccc1OCc1ccccc1`, for which the results for the inhibition in assay [1], in assay [2] and in assay [3] were 1.9%, 1.88% and 0.92%, respectively.
Turning to `CCCc1cc(=O)oc2cc(OC)c(C(=O)CC(C)C)c(OC)c12`, the inhibition came to 0.58% in assay [1], 3.76% in assay [2] and 6.92% in assay [3].
`CN(C)Cc1c(O)ccc2oc(Cc3ccccc3)cc12`: the inhibition in assay [1] is -1.64%; in assay [2], -1.55%; in assay [3], -0.96%.
On to `COc1ccccc1N1CCN(CCCCNC(=O)c2ccc(NC(=O)c3cc4ccccc4o3)cc2)CC1`, for which the results for the inhibition in assay [1], in assay [2] and in assay [3] were 1.4%, 1.36% and 0.06%, respectively.
For the compound `CC(C)OC(=O)c1ccc(NC(=O)N[C@@H](Cc2ccc(O)cc2)C(=O)NC2CC3CCC(C2)N3Cc2ccccc2)cc1` (some centres undefined), the figures for the inhibition in assay [1], in assay [2] and in assay [3] were 5.85%, 4.77% and -0.07%, respectively.
`Cc1ccc(Nc2ccnc(Nc3ccc4c(c3)CS(=O)(=O)C4)n2)cc1O`: the inhibition was 2.49% in assay [1], 3.19% in assay [2] and 4.14% in assay [3].
On to `COc1ccc(CCNC(=O)c2cc3c(=O)n4cccc(C)c4nc3n(C)c2=N)cc1`, for which the inhibition in assay [1] was found to be 13.4%; in assay [2], 10.1%; in assay [3], 15.2%.
Turning to `CCOC(=O)c1cnc2c(OC)cc(OC)c(Cl)c2c1Nc1cccc(C)c1C`, the inhibition in assay [1] was 0.67%; in assay [2], -0.69%; in assay [3], -6.14%.
As to `CN(C)Cc1ccc(CN2CCN(CCOc3ccc(-c4ccc(Cl)cc4)cc3)CC2)o1`, the figures for the inhibition in assay [1], in assay [2] and in assay [3] were 22.7%, 13.8% and 19.2%, respectively.
With `Cc1ccc(-n2c(=O)c3c(n4c(SC(C)C)nnc24)-c2ccccc2CC32CCCCC2)cc1`, the values for the inhibition in assay [1], in assay [2] and in assay [3] were 7.08%, 6.98% and 5.47%, respectively.
The corresponding values for `O=c1c2ccc(Sc3ccccn3)cc2n(-c2ccccc2)c2cc(Sc3ccccn3)ccc12` are 1.05%, 0.77% and 2.64%.
For `CCOc1cc(Br)c(C(C)NC(=O)c2cccc(OC)c2)cc1OCC` (centres undefined), the inhibition in assay [1] was 0.82%; in assay [2] it was 0.03%; in assay [3], -0.19%.
With `COCCN1CCC(N(Cc2ccc(-c3ccc(C(F)(F)F)cc3)cc2)C(=O)Cn2c(CCc3cccc(F)c3F)cc(=O)c3c2CCC3)CC1`, the values for the inhibition in assay [1], in assay [2] and in assay [3] were -2.35%, -0.63% and -2.32%, respectively.
The corresponding values for `COc1c(C2CCN(CCCCNC(=O)c3ccc(-c4ccc(NC(=O)C(F)(F)F)cc4)cc3)CC2)ccc2c1CCCC2` are 1.22%, 4.26% and 0.3%.
For `COc1ccc2ncc(Cl)c([C@H](O)CN3CCC(NCc4cc5c(cn4)OCCO5)CC3)c2c1`, the inhibition in assay [1] was 11%; in assay [2], 7.96%; in assay [3], 6.66%.
The corresponding values for `CC1CCN(Cc2c(O)ccc3c(CN4CCC(C)CC4)c(O)ccc23)CC1` are 4.79%, 6.78% and 6.37%.
